Results as given in paper PMC9838217, “Structure of SALL4 zinc finger domain reveals link between AT-rich DNA binding and Okihiro syndrome”.
Substitutions are numbered along the chain they refer to.

How the values were obtained:
[1] = target: T1, SALL4 ZFC4 R900W (HT-SELEX) (Mus musculus, UniProt Q8BX22 870-940, R900W); assay: HT-SELEX; high values mean tight binding; conditions: protein: recombinant; vector His6-GST; dsDNA, one strand shown
T1 sequence: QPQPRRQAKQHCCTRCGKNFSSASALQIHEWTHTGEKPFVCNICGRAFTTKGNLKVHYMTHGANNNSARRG
Outline: (§1)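 Up to 6 cycles of selection were run in triplicate. In each, purified recombinant mouse SALL4 zinc finger cluster 4 (residues 870–940, 1 µg) was incubated with library DNA (1.5 µg first cycle, 200 ng later) in 100 µl of 10 mM Tris–HCl pH 7.5, 50 mM NaCl, poly(dI-dC), DTT for 10 min at room temperature, then complexes were captured on Ni2+ beads, washed and PCR-amplified; final pools were MiSeq-sequenced and scanned for 6-mers. Binding signal is each canonical k-mer's read fraction as fold change versus the initial random library.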

[2] = target: T2, SALL4 ZFC4 G921D (HT-SELEX) (Mus musculus, UniProt Q8BX22 870-940, G921D); assay: HT-SELEX; high values mean tight binding; conditions: protein: recombinant; vector His6-GST; dsDNA, one strand shown
T2 sequence: T1 sequence with W31R, G52D
Outline: as §1

Sequence | binding signal [1] | binding signal [2]
CGCTGA | 0.291 ± 0.0233 fold-change vs cycle 0 | 0.403 ± 0.0818 fold-change vs cycle 0
CTTCGC | 0.34 ± 0.0357 fold-change vs cycle 0 | 0.455 ± 0.0772 fold-change vs cycle 0
CAGGCA | 0.348 ± 0.0149 fold-change vs cycle 0 | 0.477 ± 0.0613 fold-change vs cycle 0
GCGGTA | 0.271 ± 0.0135 fold-change vs cycle 0 | 0.391 ± 0.0556 fold-change vs cycle 0
AAGGGC | 0.343 ± 0.00573 fold-change vs cycle 0 | 0.488 ± 0.064 fold-change vs cycle 0
GACGCA | 0.263 ± 0.0079 fold-change vs cycle 0 | 0.386 ± 0.0647 fold-change vs cycle 0
